Screen size: about 97,000 compounds; about 130 (0.13%) were called active. Rule as the data show it: active = inhibition above about 34% (passing the limit was not always enough); inactive = the rest. The list comes from a sample in which actives are over-represented; it also holds similar structures and randomly drawn compounds.
What follows are compounds tested against Serine/threonine-protein kinase PLK1 (Homo sapiens) (UniProt P53350) (assay: Plk1 polo box domain binding inhibitors, primary screen, biochemical, fluorescence polarization (AID 693)). Details: Plk1 PBD phosphopeptide binding, active compounds read high,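 tested at about 20 µM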.
Serine/threonine-protein kinase PLK1 (Homo sapiens), sequence (P53350 whole entry, looked up, the tested form may be a part): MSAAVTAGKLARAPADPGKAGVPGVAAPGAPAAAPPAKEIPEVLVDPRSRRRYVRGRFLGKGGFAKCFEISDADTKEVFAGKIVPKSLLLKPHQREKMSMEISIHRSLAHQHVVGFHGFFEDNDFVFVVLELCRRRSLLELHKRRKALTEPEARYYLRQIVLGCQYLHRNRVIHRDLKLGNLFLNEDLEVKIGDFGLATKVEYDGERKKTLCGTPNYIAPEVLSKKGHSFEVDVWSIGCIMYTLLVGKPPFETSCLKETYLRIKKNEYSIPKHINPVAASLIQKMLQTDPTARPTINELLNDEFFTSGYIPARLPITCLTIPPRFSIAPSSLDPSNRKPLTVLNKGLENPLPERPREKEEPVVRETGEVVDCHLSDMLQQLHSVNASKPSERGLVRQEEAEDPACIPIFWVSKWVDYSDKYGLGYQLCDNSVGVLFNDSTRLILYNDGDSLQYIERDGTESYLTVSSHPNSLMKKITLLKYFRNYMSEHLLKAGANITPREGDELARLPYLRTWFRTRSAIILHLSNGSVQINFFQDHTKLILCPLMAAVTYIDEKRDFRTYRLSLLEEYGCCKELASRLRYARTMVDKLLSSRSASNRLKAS

inhibition, inactive:
COc1ccc(CN(CC(=O)NC2CCCC2)C(=O)CCC(=O)Nc2cc(C)on2)cc1 4.15%
Cc1cc(C)c(S(=O)(=O)c2ccccc2)c(OC(=O)c2c(F)cccc2Cl)n1 -3.99%
Cn1c(Cn2nnc3ccccc32)nnc1SCC(=O)c1ccccc1F -16.2%
CCOC(=O)C1CSC(CC(=O)Nc2ccc(OCC)cc2)C(=O)N1 (centres undefined) 13.9%
COc1ccc(C(=O)Nc2ccc(CN3CCOCC3)cc2)cc1 -5.41%
C/C(=N\NS(=O)(=O)c1cccc([N+](=O)[O-])c1)c1cc2ccccc2o1 22%
CC(C)Oc1ccc(CCc2n[nH]c(=S)n2Cc2ccccc2)cc1 -2.84%
C/C(=N\NC(=O)c1ccc(C)cc1)C1C(=O)c2ccccc2C1=O -15.6%
Cc1nc2c(-c3ccc(F)cc3)c(C)nn2c(C)c1CCC(=O)NCc1ccco1 2.38%
CCOc1cc(/C=C2/N=C(c3ccc(C(C)(C)C)cc3)OC2=O)cc(Cl)c1OS(C)(=O)=O -6.59%
Cc1cccc(N(C(=O)c2ccc(CN3CCOCC3)o2)C(C(=O)NC2CCCCC2)c2ccc(F)cc2)c1 (centres undefined) 10.4%
CN(C)C(CNC(=O)CCCOc1ccccc1)c1ccco1 (centres undefined) -20%
CS(=O)(=O)N(CC(=O)N1CCN(c2ccc(F)cc2)CC1)C1CCCCC1 -6.27%
CC(=O)c1ccc(Cc2ncc(C(F)(F)F)cc2Cl)s1 25.2%
CN(CC(=O)Nc1cccc2c1CCCC2)S(=O)(=O)c1ccc(Cl)cc1 -30%
CC1CC(C)CN(S(=O)(=O)c2cccc(C(=O)N3C(=O)c4cccc(N)c4C3=O)c2)C1 (centres undefined) 24.3%
O=C(Nc1ccc(Cl)cc1)c1cc2nc(C3CC3)cc(C(F)(F)F)n2n1 6.19%
Cc1cc(C)c(S(=O)(=O)NCC2CCC(C(=O)NCc3ccc4c(c3)OCO4)CC2)c(C)c1 (centres undefined) -7.41%
CCN(CC)CCN1C(=O)C(=O)/C(=C(/O)c2cnn(-c3ccccc3)c2C)C1c1cccs1 (centres undefined) -7.79%
O=c1c2c(nc3nc[nH]n13)CCC2 7.34%
O=C(N/N=C/c1ccsc1)c1cc(O)cc(O)c1 -12.8%
CC(C)(C)C(=O)Nc1ccc(C(=O)N/N=C/c2ccccc2OC(=O)c2ccc(Cl)cc2Cl)cc1 44.2%
O=C1c2ccccc2C(=O)c2c1cccc2N1CCN(Cc2ccccc2)CC1 -20.8%

inhibition, active:
CCOC(=O)c1cc2n(c1N)-c1ccccc1C2=O 45.1%

Reference: PubChem BioAssay AID693 (University of Pittsburgh Molecular Library Screening Center, 2007)
